SMILES strings stand for the structures. Several values for one entry are separate records, joined by “and”; a condition that tells them apart may be missing. Equal entries are not always repeated. Activity calls are given as the source filed them. Rule for the calls: active = hit-call score of the fitted dose curve at least 0.9, where 1 is the maximum; inactive = score below 0.9.

What is called AC50 is the concentration at which the activity in the assay is half-maximal.

Read-out in this assay: Monokine induced gamma interferon (MIG), CXCL9 (gene 4283)
As to the kind of experiment: BSK_3C_MIG: BioMAP Diversity Plus: 3C Assay for Monokine induced gamma interferon (MIG) Biomarker Activity (AID 2283021).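 For AC50: MIG protein level measured by immunoassay in the treated endothelial cultures.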 The note with it: primary human endothelial cells (HUVEC); actives raise or lower the signal. The method, then: BSK_3C is a cell-based, multiplexed-readout assay that uses umbilical vein endothelium, a human vascular primary cell, with measurements taken at 24 hours after chemical dosing in a 96-well plate.BSK_3C_MIG is an assay component measured in the BSK_3C assay. It measures MIG antibody related to regulation of gene expression using ELISA technology.Data from the assay component BSK_3C_MIG was analyzed into 1 assay endpoint. This assay endpoint, BSK_3C_MIG, was analyzed with bidirectional fitting relative to DMSO as the negative control and baseline of activity. Using a type of binding reporter, gain or loss-of-signal activity can be used to understand changes in the signaling as they relate to the gene CXCL9. Furthermore, this assay endpoint can be referred to as a primary readout, because this assay has produced multiple assay endpoints where this one serves a signaling function. To generalize the intended target to other relatable targets, this assay endpoint is annotated to the cytokine intended target family, where the subfamily is chemotactic factor.
The levels of cell surface (or secreted, indicated by the prefix "s") biomarker endpoints were measured by ELISA. Overt cytotoxicity to cells in confluent adherent cultures (all systems other than the BT system) was assessed by measuring total protein levels using sulforhodamine B (SRB) staining in parallel cultures at the time of biomarker measurements, indicated as SRB endpoints. For proliferation assays for adherent cell types, individual cell types are cultured at sub-confluence and relative cell numbers quantified by SRB staining at time points optimized for each system (48 h: 3C and CASM3C systems; 72 h: BT and HDF3CGF systems; 96 h: SAg system). SRB was performed by staining cells with 0.1% SRB after fixation with 10% TCA and reading wells at 560 nm.Viability and proliferation of PBMC (T cells) was quantified by Alamar Blue reduction for the SAg and BT systems. For PBMC viability (referred to as PBMC Cytotoxicity within the assay endpoint names), cells were plated (75,000/well in a 96-well plate) and then chemical samples added for 1 h before addition of activators, SEB and TSST-1 (20 ng/mL final concentration each). Cells were incubated for 90 h. Then, Alamar Blue (20 uL/well) (Invitrogen, Cat DAL1100) was added for 6 h, and the plates were read with a fluorescence microplate reader at 546/580 nm (excitation/emission). For PBMC proliferation, cells were plated and activated as above but incubated for only 16 h prior to addition of Alamar Blue. Plates were read after 6 h.
As for `N#CSCSc1nc2ccccc2s1`, the AC50 is 11 µM (active) and 11.9 µM (active).

On to `CCOC(=O)NCCOc1ccc(Oc2ccccc2)cc1`, for which the result was inactive.

As for `S=C(S)NCCNC(=S)S.[Mn+2].[S-]C([S-])=NCCN=C([S-])[S-].[Zn+2]`, the outcome was inactive.

In the case of `CSC(=O)c1cccc2nnsc12`, the outcome was inactive.

On to `C#CCOC(=O)[C@@H](C)Oc1ccc(Oc2ncc(Cl)cc2F)cc1`, for which the outcome was inactive.

Consider `CC(C)(c1ccc(O)cc1)c1ccc(O)cc1`, for which the result was inactive.

For `CCN(CC)C(=O)c1cccc(C)c1`, the result was inactive.

For `CC(=O)S[C@@H]1CC2=CC(=O)CC[C@]2(C)[C@H]2CC[C@@]3(C)[C@@H](CC[C@@]34CCC(=O)O4)[C@H]12`, the outcome was inactive.

Consider `CCC(O)=C1C(=O)CC(C(=O)O)CC1=O` (stereo not given), for which the result was inactive.

As for `COC(=O)CSc1cc(N=c2sc(=O)n3n2CCCC3)c(F)cc1Cl`, the result was inactive.

Regarding `CCCCOCCOCCOCc1cc2c(cc1CCC)OCO2`, the outcome was inactive.

As to `CCCOC(=O)NCCCN(C)C`, the outcome was inactive.

`CCSC(=O)N(CC(C)C)CC(C)C`: the result was inactive.

For the molecule `O=C(O)C1(C(=O)Nc2ccc(Cl)cc2Cl)CC1`, the outcome was inactive.

In the case of `CCCN(CCC)C(=O)SCC`, the outcome was inactive.

Turning to `C=CCOC(Cn1ccnc1)c1ccc(Cl)cc1Cl` (stereo not given), the outcome was inactive.

For the molecule `CCCN(CCC)c1c([N+](=O)[O-])cc(C(F)(F)F)c(N)c1[N+](=O)[O-]`, the half-maximal activity concentration (AC50) is 31.7 µM (active).

For `COC(=O)c1ccccc1C(=O)O`, the outcome was inactive.

On to `CC(=O)[C@H]1CC[C@H]2[C@@H]3CCC4=CC(=O)CC[C@]4(C)[C@H]3CC[C@]12C`, for which the outcome was inactive.

For `COC(=O)c1c(Cl)nn(C)c1S(=O)(=O)NC(=O)Nc1nc(OC)cc(OC)n1`, the outcome was inactive.

With `O=C(Nc1ccc([N+](=O)[O-])cc1Cl)c1cc(Cl)ccc1O`, the result was inactive.

As to `CCCCC(CC)CN1C(=O)C2C3C=CC(C3)C2C1=O` (stereo not given), the result was inactive.

Regarding `CCNc1nc(N)nc(Cl)n1`, the outcome was inactive.

Consider `CCCCOC(=O)[C@@H](C)Oc1ccc(Oc2ccc(C(F)(F)F)cn2)cc1`, for which the outcome was inactive.

`CCOC(=O)c1ccc(O)cc1`: the outcome was inactive.

On to `Oc1ccc(C(c2ccc(O)cc2)C(Cl)(Cl)Cl)cc1`, for which the AC50 was 30.7 µM (active).

With `c1ccc2[nH]c(-c3cscn3)nc2c1`, the outcome was inactive.

Turning to `CCCCCOC(=O)COc1cc(N2C(=O)C3=C(CCCC3)C2=O)c(F)cc1Cl`, the outcome was inactive.

As for `CC1(C)C(C=C(Cl)Cl)C1C(=O)OCc1cccc(Oc2ccccc2)c1` (stereo not given), the result was inactive.

In the case of `OB(O)O`, the result was inactive.

`C[C@]12CC[C@@H]3c4ccc(O)cc4C[C@@H](CCCCCCCCCS(=O)CCCC(F)(F)C(F)(F)F)[C@H]3[C@@H]1CC[C@@H]2O` (stereo not given in full): the result was inactive.

Regarding `COC(=O)c1ccccc1S(=O)(=O)NC(=O)Nc1nc(OC(F)F)cc(OC(F)F)n1`, the outcome was inactive.

As for `CCOC(=O)C(C)Oc1ccc(Oc2nc3ccc(Cl)cc3o2)cc1` (stereo not given), the result was inactive.

Turning to `O=C(O)c1ccccc1`, the result was inactive.

Regarding `O=C(c1ccc(O)cc1O)c1ccc(O)cc1O`, the outcome was inactive.

As to `CC(C)CCCCCCc1ccc(O)cc1`, the AC50 is 8.53 µM (active).

In the case of `CC(C)(C)[C@@H](O)[C@@H](Cc1ccc(Cl)cc1)n1cncn1`, the outcome was inactive.

As for `C#C[C@]1(O)CC[C@H]2[C@@H]3CCC4=CC(=O)CC[C@@H]4[C@H]3CC[C@@]21CC`, the outcome was inactive.

With `COC(=O)c1ccc(I)cc1S(=O)(=O)NC(=O)Nc1nc(C)nc(OC)n1`, the result was inactive.

Consider `S=C([S-])NCCNC(=S)[S-].[Mn+2]`, for which the outcome was inactive.

These data come from PubChem BioAssay (EPA / NIEHS).
